Laboratory results published in PubChem BioAssay AID493166 (National Center for Advancing Translational Sciences (NCATS), 2011).
Activity calls are given as the source filed them. Entries that show only a call come without a potency. Calls follow the shape of the dose curve; as a rule, active = well fitted curve in the direction sought with a large enough effect; inactive = no such curve, though single readings can be large or run the other way.

assay: Retest of LOPAC molecules that induce DNA re-replication in MCF 10A normal breast cells.; conditions: MCF 10A DNA re-replication, Hoechst nuclear intensity, 48 h; series mostly up to 45.1 µM
From the text: NIH Molecular Libraries Probe Production Network [MLPCN] NIH Chemical Genomics Center [NCGC] MLPCN Grant: Fast Track K99 CA136555 Assay Provider: Melvin DePamphilis, NICHD, NIH Assay Overview Eukaryotic cells normally restrict genome duplication to once per cell division. When this process is aberrant, DNA re-replication occurs when cells reinitiate DNA replication before the first round of replication is complete. DNA re-replication induces the DNA damage response, arrests cell proliferation, and triggers apoptosis. The cell cycle components cyclin A, Cdt-1, Cdc6 and geminin are critical regulators of this process and their misregulation results in DNA re-replication in normal and cancer cells. To identify compounds that induce re-replication in normal cells, an image-based assay was used to measure DNA content of nuclei, as detected by the fluorescent DNA binding dye, Hoechst. Cell nuclei were imaged by a fluorescence scanning plate imager and compounds that induce DNA re-replication were identified by the increase of nuclei with elevated fluorescence intensity.
Assay Protocol Summary For screening, 250 cells in 5 uL/well were dispensed into black clear 1536-well plates (Aurora) using a solenoid-based dispenser. Following transfer of 23 nL compound or DMSO vehicle by a pin tool, the plates were incubated 48 hr at 37 C and 5% CO2. After addition of 1 uL/well Hoescht stain, the plates were incubated 40 min at 37 C, 5% CO2 and total intensity of fluorescent objects (nuclei) were enumerated by an Acumen Explorer Ex3 (TTP LabTech) fluorescence scanning plate imager (405 nm excitation, 500-530 nm emission). Keywords: NIH Roadmap, MLPCN, MLI, MLSMR, qHTS, NCGC, DNA replication, cancer

SMILES	Potency
COc1cc2c(c(OC)c1OC)-c1ccc(OC)c(=O)cc1[C@@H](NC(C)=O)CC2	inactive
C=C(C)[C@H]1Cc2c(ccc3c2O[C@@H]2COc4cc(OC)c(OC)cc4[C@@H]2C3=O)O1	0.755 µM (active)
CC(C)NP(=O)(NC(C)C)OP(=O)(NC(C)C)NC(C)C	inactive
